GALC G270D up: enhancers of human galactocerebrosidase G270D mutant activity in cells. Potency, µM (highest dose often 57.5 µM), usual class: activators. P54803. 0.1% of 45,000 active. 145M-Twi-hGALC-G270D cells (Twitcher mouse brain line with human GALC G270D), HMU-beta-Gal fluorescence, 48 h; further: potency means the concentration at half of the fitted maximal effect; 0% is about no effect; nearly all actives have a fitted effect of over 65% in size
Target sequence (P54803 whole entry G286D): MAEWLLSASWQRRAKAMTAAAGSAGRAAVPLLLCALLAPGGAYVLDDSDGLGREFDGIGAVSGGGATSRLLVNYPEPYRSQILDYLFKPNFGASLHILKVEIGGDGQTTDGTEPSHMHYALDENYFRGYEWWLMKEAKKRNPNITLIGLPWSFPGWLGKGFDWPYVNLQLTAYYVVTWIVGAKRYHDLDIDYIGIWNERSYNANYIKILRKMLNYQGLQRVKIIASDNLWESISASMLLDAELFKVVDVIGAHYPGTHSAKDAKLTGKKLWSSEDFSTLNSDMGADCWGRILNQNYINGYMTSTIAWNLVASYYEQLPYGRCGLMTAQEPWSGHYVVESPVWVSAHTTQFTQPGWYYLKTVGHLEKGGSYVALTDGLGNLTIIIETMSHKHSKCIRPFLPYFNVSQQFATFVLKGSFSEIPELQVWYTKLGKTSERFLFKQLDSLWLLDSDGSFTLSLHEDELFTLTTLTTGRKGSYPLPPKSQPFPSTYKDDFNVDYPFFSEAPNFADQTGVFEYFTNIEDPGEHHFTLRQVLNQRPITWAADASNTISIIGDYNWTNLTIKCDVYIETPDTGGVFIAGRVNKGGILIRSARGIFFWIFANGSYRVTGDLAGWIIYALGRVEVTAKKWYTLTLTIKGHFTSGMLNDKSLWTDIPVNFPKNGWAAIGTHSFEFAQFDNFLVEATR
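Mutant human GALC (G270D), stably expressed in a Twitcher mouse brain cell line lacking endogenous GALC, is measured in live-treated cells via 6-hexadecanoylamino-4-methylumbelliferyl-β-galactoside hydrolysis (0.1 mM final, pH 5.2) with fluorescent detection.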
mTORC1 inh: inhibitors of mTORC1 signaling in Tsc2-/- p53-/- MEF cells. 0.78% of 44,000 active. Potency, µM (highest dose often 38.3 µM), without a hit: at the top dose activity change, negative = inhibition, most hits filed as inhibitors. Tsc2-/- p53-/- MEF, phospho-rpS6 immunofluorescence/PI, 24 h. AID 493208;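 further: potency means the concentration at half of the fitted maximal effect; plate controls were DMSO for no effect and rapamycin for full effect; nearly all actives have a fitted effect of over 50% in size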
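Readout is phospho-S6 Alexa 488 signal normalized to PI per well, reported as % active cells with thresholds set from rapamycin (7.5 nM) and DMSO controls. Cells: Tsc2-/-, p53-/- MEFs, 24 hrs compound at 37 C; PI cell number serves as viability.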
SKOV3 invasion: blocks SKOV3ip1 adhesion and invasion in omental model; SKOV3ip1-GFP adhesion/invasion on 3D omental model, fluorescence; Potency, µM (doses to about 45.8 µM), for the others: at the highest dose activity change, negative = inhibition, actives largely listed as inhibitors; 0.1% of 46,000 active; AID 1963576;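 further: potency means the concentration at half of the fitted maximal effect; plate controls were DMSO wells for no effect and tomatine positive control wells for full effect; nearly all actives have a fitted effect of over 65% in size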
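Adhesion/invasion was scored as fixed GFP-labeled SKOV3ip1 cell counts (488/509 nm), normalized to DMSO and tomatine controls. Cancer cells in serum-free medium, with four compound doses (0.36-46 umol/L), sat 2 hr at RT then 16 hr at 37 C on a 48 hr fibroblast/mesothelial/ECM culture.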
PMP22 txn: modulators of PMP22 gene transcription in S16 Schwann cells; 2% of 43,000 active; Potency, µM (doses to about 57.5 µM), for inactives: top-dose activity change, negative = inhibition, hits mostly inhibitors; S16 Pmp22-F2sN Schwann cells, FLuc/NLuc coincidence luminescence, 24 h; active means clear falling dose curves in both reporters; inconclusive means both reporters move, but less clearly or upward; inactive means either reporter flat; the % is the NLuc reporter signal; further: potency means the concentration at half of the fitted maximal effect; on the % scale 0 is the no-effect control and ±100 the full control effect
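S16(c9) Schwann cells with FLuc/NLuc coincidence reporter in the Pmp22 3' UTR; compounds pin-transferred, 24 h at 37C. Dual-luciferase read: FLuc first, then NLuc after Stop&Glo, each 10 min at room temperature.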
S16 viability: toxic to S16 Pmp22-F2sN Schwann cells | S16 Pmp22-F2sN Schwann cells viability, CellTiter-Glo, 24 h | Potency, µM (doses to about 57.5 µM), for the others: top-dose activity change, negative = cytotoxicity, hits mostly cytotoxic | 0.48% of 43,000 active; further: potency means the concentration at half of the fitted maximal effect; on the % scale 0 is the no-effect control and ±100 the full control effect; nearly all actives have a fitted effect of over 65% in size
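Rat S16 Schwann reporter line, 24 h treatment with library compounds delivered at 23 nL per well. Cell viability by CellTiter-Glo luminescence.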
NTMT1 inhibitor: inhibitors of human N-terminal methyltransferase NTMT1; AID 1645870; Potency, µM (top dose mostly 114 µM), without a hit: at the highest dose activity change, negative = inhibition, actives largely listed as inhibitors; 2.5% of 59,000 active; Q9BV86; NTMT1 MTase-Glo SAH luminescence, purified enzyme;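 further: potency means the concentration at half of the fitted maximal effect; plate controls were DMSO vehicle for no effect and no enzyme for full effect; nearly all actives have a fitted effect of over 65% in size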
NLuc saturating: NanoLuc enzyme inhibition artifact for PMP22 screen; Potency, µM (top dose mostly 57.5 µM), inactives show at the top dose activity change, negative = inhibition, most hits filed as inhibitors; 4% of 690 active; shares compounds with PMP22 txn; Secreted NLuc enzyme (filtered S16 cell medium), Nano-Glo luminescence; further: potency means the concentration at half of the fitted maximal effect; on the % scale 0 is the no-effect control and ±100 the full control effect
NLuc Km ctr: inhibits NanoLuc under Km conditions, PMP22 counter-screen; shares compounds with PMP22 txn; secreted NLuc enzyme, coelenterazine luminescence, Km conditions; Potency, µM (highest dose often 57.5 µM), for the others: top-dose activity change, negative = inhibition, usual class: inhibitors; 5% of 690 active; AID 1508639; further: potency means the concentration at half of the fitted maximal effect; on the % scale 0 is the no-effect control and ±100 the full control effect
FLuc ctr PMP22: firefly luciferase enzyme inhibition artifact for PMP22 screen; 690 tested, under 10 active; purified P. pyralis FLuc, luminescence, 10 min; Potency, µM (titrated, usually from 57.5 µM), inactives show at the top dose activity, negative = inhibition, usual class: inhibitors; AID 1508640; shares compounds with PMP22 txn; further: % of control where 0% means no effect
S16 viab conf: confirmation of cytotoxicity in S16 Pmp22-F2sN Schwann cells (luciferase reporters placed in the Pmp22 gene); Potency, µM (top dose mostly 57.5 µM), without a hit: top-dose activity change, negative = viability loss, most hits filed as cytotoxic; 7% of 690 active; shares compounds with PMP22 txn; S16 Schwann cells viability, CellTiter-Glo ATP luminescence, 24 h; further: potency means the concentration at half of the fitted maximal effect; on the % scale 0 is the no-effect control and ±100 the full control effect
PMP22 txn cnf: PMP22 transcription modulation, confirmatory; S16 Schwann cells Pmp22-F2sN, dual luciferase, 24 h; Potency, µM (series often up to 57.5 µM), for the others: at the top dose activity change, negative = inhibition, usual class: inhibitors; 22% of 690 active; AID 1508646; shares compounds with PMP22 txn; active means clear falling dose curves in both reporters; inconclusive means both reporters move, but less clearly or upward; inactive means either reporter flat; the % is the FLuc reporter signal; further: potency means the concentration at half of the fitted maximal effect
PMP22 prot conf: rat PMP22 protein level modulation, confirmatory; Potency, µM (series often up to 27.9 µM), for inactives: top-dose activity change, negative = inhibition, usual class: inhibitors; 95 tested, under 10 active; shares compounds with PMP22 txn; S16 Schwann cells Pmp22-HiBiT, luminescence, 48 h
Active calls of the source: *; i = inactive; ? = inconclusive; / = no result given; [ ] = dose if it differs, or a comment. In the library only some 3.6% were active in any assay of this set; here they are far more common. Unless noted, the call rests on the fitted dose curve; in most records, active means well fitted curve in the direction sought with a large enough effect; inconclusive means small, poorly fitted or top-dose-only effect, or another doubt; inactive means no such curve, though single readings can be large; an effect the other way counts as inactive or inconclusive.

SMILES	GALC G270D up	mTORC1 inh	SKOV3 invasion	PMP22 txn	S16 viability	NTMT1 inhibitor	NLuc saturating	NLuc Km ctr	FLuc ctr PMP22	S16 viab conf	PMP22 txn cnf	others
O=C1CC(c2ccccc2)Cc2[nH]c(=O)c(-c3nc(-c4ccc(Cl)c(Cl)c4)cs3)cc21 (stereo not given)	i	-2%	-6%	-7%	?	10%	/	/	/	/	/
CCN(CC)CCOC(=O)c1ccc(Nc2c3c(nc4ccccc24)CCC3)cc1	i	-10%	-3%	?	-17%	-18%	/	/	/	/	/
Cc1ccc(NS(=O)(=O)c2cc3c(cc2N[C@H](C)CO)NC(=O)CC3)cc1C	/	/	/	/	/	-6%	/	/	/	/	/
CCCCCOc1ccc(-c2cc(-c3ccc(C(=O)N[C@H]4C[C@@H](O)[C@@H](O)NC(=O)C5[C@@H](O)[C@@H](C)CN5C(=O)C([C@H](O)CC(N)=O)NC(=O)C([C@H](O)[C@@H](O)c5ccc(O)c(OS(=O)(=O)O)c5)NC(=O)C5C[C@@H](O)CN5C(=O)C([C@@H](C)O)NC4=O)cc3)no2)cc1 (stereo not given in full)	/	/	/	/	/	1%[29.8 µM]	/	/	/	/	/
C[C@@H]1O[C@@H](O[C@@H]2[C@@H](O)[C@@H](O)[C@H](O[C@@H]3[C@@H](O)[C@@H](O[C@]4(CO)O[C@H](CO)[C@@H](O)[C@@H]4OC(=O)/C=C/c4ccc(O)cc4)O[C@H](CO)[C@H]3OC(=O)/C=C/c3ccc(O)cc3)O[C@H]2C)[C@H](O)[C@H](O)[C@H]1O	/	/	/	/	/	12%[12.6 µM]	/	/	/	/	/
Cc1cc(-c2nnc3n2CCCCC3)c(C)n1-c1ccc(Cl)cc1	/	/	/	/	/	23%	/	/	/	/	/
COC(=O)c1c(NC(=O)c2ccccc2C(=O)O)sc2c1CCCC2	i	4%	2%	35%	-5%	?	/	/	/	/	/
COc1ccc(Cl)cc1NC(=O)CCS(=O)(=O)c1nc(-c2cccs2)cc(C(F)(F)F)n1	i	1%	?	10µM*	?	11%	?	?	3%	?	8.9µM*
O=C(NCCc1ccccc1)c1c[nH]c2ccc(S(=O)(=O)Nc3ccc(F)cc3F)cc2c1=O	i	6%	-5%	-34%	2%	3%	/	/	/	/	/
CC(=O)c1c(C)cc2cccc(O)c2c1O[C@@H]1O[C@H](CO)[C@@H](O)[C@H](O)[C@H]1O	/	/	/	/	/	-6%[29.8 µM]	/	/	/	/	/
Cc1ccc(CNC(=O)c2ccc(Cn3c(=O)c4ccccc4n(CC(=O)Nc4c(C)cc(C)cc4C)c3=O)cc2)cc1	i	1%	i	16µM*	?	?	-9%	9%	6%	?	7.9µM*	PMP22 prot conf=?
O=C1CCCC2=C1C(c1ccncc1)N=C(Nc1nc3ccccc3o1)N2 (stereo not given)	/	/	/	/	/	11%	/	/	/	/	/
COc1ccc(S(=O)(=O)N2c3ccc(Cl)cc3[C@@](O)(c3ccccc3Cl)[C@H]2C(=O)N2CCC[C@@H]2C(N)=O)cc1OC	i	/	/	/	/	-1%[57.5 µM]	/	/	/	/	/
Cc1ccccc1OCC(=O)Nc1ccccc1C(=O)OCc1cc(=O)n2nc(C3CC3)sc2n1	i	4%	0%	2.5µM*	5%	3%	-8%	4%	-1%	-3%	-20%
COc1cc(C(=O)Nc2c(C(=O)Nc3ccccc3F)oc3ccccc23)cc(OC)c1OC	i	-8%	i	17µM*	1%	8%	-3%	-4%	?	-2%	?
CCn1c(-c2nonc2N)nc2cncc(CNC3CCNCC3)c21	/	/	-21%	/	/	?	/	/	/	/	/
Cc1ccc2scc(N3CCN(c4cccc(C(F)(F)F)c4)CC3)c(=O)c2c1	i	3%	-8%	-49%	10%	-6%	/	/	/	/	/
Cc1ccccc1C(=O)N1CCc2cc(-c3nc(NC(=O)CC4CCCCC4)sc3C)ccc21	/	/	/	/	/	7%[57.5 µM]	/	/	/	/	/
CCOc1ccc(C(=O)Nc2ccc(-c3nc4ccccc4o3)cc2)cc1[N+](=O)[O-]	/	/	/	/	/	-14%	/	/	/	/	/
CCOC(=O)N1CCN(Cc2nc3cc(NC(=O)c4ccccc4OC)ccc3n2C(C)C)CC1	i	-17%	?	?	?	20%	/	/	/	/	/
Cc1ccc(-c2ccnn(CC(=O)N(C)C(C)c3ccco3)c2=O)cc1 (stereo not given)	/	/	/	/	/	0%	/	/	/	/	/
CCOC(=O)C1=C(C)NC(C)=C(C(=O)OC)C1c1cccc([N+](=O)[O-])c1 (stereo not given)	i	/	/	/	/	-3%[57.5 µM]	/	/	/	/	/
COc1ccc(Cl)cc1NC(=O)CCCS(=O)(=O)c1nc(-c2ccc(OC)c(OC)c2)cc(C(F)(F)F)n1	i	13µM*	?	5µM*	?	10%	-13%	1%	2%	?	9.3µM*	PMP22 prot conf=34%
CCCn1c(=N)c(C(=O)NC(C)c2ccccc2)cc2c(=O)n3ccccc3nc21 (stereo not given)	i	0%	9%	14µM*	0%	9%	-10%	-16%	-5%	14%	4.6µM*	PMP22 prot conf=-17%
O=C(CCS(=O)(=O)c1nc(-c2cccs2)cc(C(F)(F)F)n1)Nc1ccc(F)c(Cl)c1	i	-13%	?	15µM*	?	6%	-6%	?	4%	?	13µM*	PMP22 prot conf=?
COc1cc(C(=O)NC2CCN(C)CC2)ccc1Nc1ncc2c(n1)N(C1CCCC1)CCC(=O)N2C(C)C	/	/	?	/	/	22µM*	/	/	/	/	/
CC(=O)N1CCN(c2ccc(NCc3ccccc3)cc2)CC1	/	/	/	/	/	-15%	/	/	/	/	/
